Inhibition data for 58 compounds are collected here from PubChem BioAssay AID651718 (The Scripps Research Institute Molecular Screening Center, 2012).

Screen size: about 360,000 compounds; about 2,700 (0.75%) were called active. No stated cut-off is given here; in the data, active means inhibition above about 4.5%; inactive means the rest. Shown is part of a subset that was picked to be rich in actives.

This experiment relates to Methionine sulfoxide reductase A (Bos taurus). Description: bovine MsrA enzyme inhibitors, primary screen, biochemical, absorbance, HTS (AID 651718).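 Further: 0% = vehicle wells with enzyme and 100% = reference inhibitor wells.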 The note with it: purified bovine MsrA, absorbance read-out; at 15.5 µM; stronger effect = higher value.
With `CCCCN1C(=O)C(CC(=O)NCc2cccs2)CC(C(=O)N2CCOCC2)=C1C` (stereo not drawn), the inhibition was 0.14% (inactive).

As to `COc1ccc(N2C(=O)C3C(C2=O)C(C(=O)c2ccccc2)N2CCCC32)cc1` (stereo not drawn), the inhibition was 1.03% (inactive).

For `O=C(Nc1ccc(C(=O)O)cc1)/C(=C\c1ccccc1)NC(=O)c1ccc(Br)cc1`, the inhibition was -0.28% (inactive).

As to `C[C@@H](CN1C2=NC[C@@H](Cc3ccccc3)N2C[C@H]1Cc1ccc(O)cc1)NC(=O)CCC1CCCCC1`, the inhibition was -0.6% (inactive).

As for `O=C(NCc1ccccc1)[C@H]1CCCN1C(=O)[C@H]1CCCN1C(=O)c1cc(F)cc(F)c1`, the inhibition was 0.16% (inactive).

For `Cc1nnsc1C(=O)N/N=C/c1cccc(C(F)(F)F)c1`, the inhibition was -1.17% (inactive).

`Clc1cc(-c2ccc(/C=N/n3cnnc3)o2)ccc1Br`: the inhibition is 0.91% (inactive).

Consider `COc1ccc(CN2CCNC(=O)C2CC(=O)N(C)Cc2ccccn2)cc1OC` (stereo not drawn), for which the inhibition is -0.62% (inactive).

On to `Cc1ccc(C(=O)NC2CCCC(C)C2C)cc1S(=O)(=O)N1CCCCC1` (stereo not drawn), for which the inhibition was -0.29% (inactive).

`Cc1nc2nc(SCC(=O)Nc3cccc(F)c3)[nH]c2cc1Br`: the inhibition is -0.88% (inactive).

As for `COC(=O)N1Cc2ccnnc2CC1c1ccccc1Br` (stereo not drawn), the inhibition was -0.9% (inactive).

For `C/C(=N\Nc1ccc(S(N)(=O)=O)cc1[N+](=O)[O-])c1cccs1`, the inhibition was 4.74% (active).

As for `COC(=O)c1cc2c(c3c4cc(F)ccc4n(S(=O)(=O)c4ccccc4)c13)C(=O)N(Cc1ccccc1OC)C2`, the inhibition is 1.35% (inactive).

For the compound `CC(Nc1ccc([N+](=O)[O-])cc1[N+](=O)[O-])c1ccccc1` (stereo not drawn), the inhibition is 35.6% (active).

In the case of `O=C(O)c1ccc(N/N=C/c2cn(-c3ccccc3)nc2-c2cccs2)cc1`, the inhibition is 8.7% (active).

For the compound `COc1ccc(C2=NS(=O)(=O)N(C)C(C(=O)N3CCCCC3)=C2)cc1`, the inhibition is 5.54% (active).

As to `CCOC(=O)N1CCN(C(=O)C[C@H]2C[C@@]3(C(=O)OC)C(=C[C@H](C4CCCC4)O[C@@H]3C)N(Cc3ccccc3)C2=O)CC1`, the inhibition was -0.08% (inactive).

Turning to `CC(=NNC(=O)c1ccncc1)c1ccc(Cl)c(Cl)c1`, the inhibition is -0.76% (inactive).

For the compound `COc1ccc(S(=O)(=O)N2CCOCC2)cc1NC(=O)CSc1nnc(NC2CC2)s1`, the inhibition is 1.12% (inactive).

Turning to `Nc1ccn([C@@H]2O[C@H](C(=O)N[C@H]3CCCCNC3=O)[C@@H](O)[C@H]2O)c(=O)n1`, the inhibition was -0.17% (inactive).

Regarding `CCCCC(=O)Nc1ccccc1N1CCN(c2ccc(F)cc2)CC1`, the inhibition is -1.12% (inactive).

`O=C(Nc1cccc(F)c1)c1coc(=O)c(Br)c1`: the inhibition is 5.37% (active).

Take `CCOC(=O)CNC(=O)N(C)[C@H]1C[C@H]2c3[nH]c4c(-c5ccc6c(c5)OCO6)cccc4c3CCN2C(=O)[C@H]1[C@H](C)O`: the inhibition was 0.91% (inactive).

Regarding `O=S1(=O)c2c(cccc2N2CCCCC2)O[C@H](COCc2ccccc2)CN1C1CC1`, the inhibition was -0.51% (inactive).

On to `CCCOc1cccc(C(=O)NCCCNC(=O)c2cccnc2)c1`, for which the inhibition is -0.09% (inactive).

On to `CC(=O)C1=C(O)C(=O)N(c2ccc(Br)cc2)C1c1ccc([N+](=O)[O-])cc1` (stereo not drawn), for which the inhibition is 3.13% (inactive).

On to `Cc1ccc(C(=O)N/C(=C/C=C/c2ccccc2)C(=O)NCc2ccco2)cc1`, for which the inhibition is 3.44% (inactive).

Turning to `O=C(N/N=C/c1ccc2c(c1)OCO2)c1ccc(Cn2cc([N+](=O)[O-])cn2)o1`, the inhibition was 6.14% (active).

Take `COc1ccc(CC(=O)c2ccc(O)cc2O)cc1OC`: the inhibition was 5.45% (active).

For the compound `O=C(Oc1c(-c2ccco2)oc2ccccc2c1=O)c1cccnc1`, the inhibition is 5.77% (active).

For `C=CCN=C1NC(c2ccccc2)C(C(=O)OC)=C(C)N1Cc1ccc(C(F)(F)F)cc1` (stereo not drawn), the inhibition was -1.03% (inactive).

As for `COc1ccc(S(=O)(=O)Nc2ccc3c(c2)C(=O)N([C@H](C)CO)C[C@H](C)[C@@H](CN(C)C)OCCCC[C@H](C)O3)cc1`, the inhibition was 0.52% (inactive).

`Cc1n[nH]c(=O)nc1N/N=C/c1cccs1`: the inhibition was 5.54% (active).

On to `Cc1cc2nc3c(=O)[nH]c(=O)nc-3n(C[C@H](O)[C@H](O)[C@H](O)CO)c2cc1C`, for which the inhibition was 2.57% (inactive).

Consider `Cn1c(=NC(=O)c2cnccn2)sc2ccccc21`, for which the inhibition was 6.75% (active).

`CCOC(=O)c1c(NC(=S)NC(=O)/C=C/c2cccs2)sc(C)c1C`: the inhibition is -0.71% (inactive).

With `COc1ccc(/C=C2\SC(=N)N(c3ccc(F)cc3)C2=O)cc1`, the inhibition was -0.72% (inactive).

Take `COc1ccc(C2=CN(Cc3ccccc3)C(c3ccc(OC)cc3)CC2=O)cc1` (stereo not drawn): the inhibition was -0.65% (inactive).

With `O=C1N=C(N2CCOCC2)S/C1=C\C=C/c1ccccc1`, the inhibition was 3.23% (inactive).

Turning to `Cc1nc2ccccn2c(=O)c1NC(=O)c1ccc(Br)o1`, the inhibition was 2.43% (inactive).

On to `O=C1C=C(c2cccc(Cl)c2O)C[C@@H](c2ccc(F)cc2)C1`, for which the inhibition is -0.68% (inactive).

Turning to `COC(=O)Cc1nnn2c1[C@H](C)[C@H](c1ccccc1[N+](=O)[O-])OCC2`, the inhibition was 0.24% (inactive).

Regarding `S=c1[nH]nc(-c2ccccc2)n1/N=C/c1c[nH]c2ccccc12`, the inhibition is 5.73% (active).

In the case of `C[C@@H]1CN([C@H](C)CO)C(=O)CCCn2cc(nn2)CO[C@H]1CN(C)C(=O)Nc1ccc(N2CCCCC2)cc1`, the inhibition was 0.88% (inactive).

As for `Cc1cc2c(=O)n(CC(=O)NCC(=O)Nc3ccc(C(C)C)cc3)cnc2s1`, the inhibition was -2.15% (inactive).

With `COC(=O)[C@]12C[C@H](CC(=O)NCCC(C)C)C(=O)N(CCc3ccc(OC)c(OC)c3)C1=C[C@H](C(C)(C)C)O[C@@H]2C`, the inhibition is -0.48% (inactive).

With `CC(C)[C@@H](C)/C=C/[C@@H](C)[C@H]1CC[C@@H]2[C@]1(C)CCC1[C@]23C=C[C@]2(C[C@@H](O)CC[C@]12C)N(c1ccc([N+](=O)[O-])cn1)O3` (stereo partly drawn), the inhibition was -1.75% (inactive).

Take `CC1CCCN(c2cccc3c2S(=O)(=O)N(Cc2ccc(F)cc2)[C@@H](C)[C@H](c2ccccc2)O3)C1` (stereo partly drawn): the inhibition was 0.93% (inactive).

For `Oc1cccc(CCc2ccccn2)c1`, the inhibition was -1% (inactive).

Turning to `O=C1CN(C(=O)COc2c(Cl)cccc2Cl)c2ccccc2N1`, the inhibition was -0.91% (inactive).

With `CC1(C(=O)NS(=O)(=O)c2cccc(OC(F)F)c2)CCN1C(=O)C1CC1` (stereo not drawn), the inhibition is 0.29% (inactive).

As for `O=C1[C@@H](c2ccccc2)[C@@H](c2ccccc2)N1c1ccccc1`, the inhibition was 0% (inactive).

`CCc1ccc2c(c1)NC(=O)C2(C)Cc1ccc(OC(F)(F)F)cc1` (stereo not drawn): the inhibition was 1.57% (inactive).

As for `CCCOc1ccc(/C(O)=C2/C(=O)C(=O)N(CCN(C)C)C2c2ccc(OC)c(OC)c2)cc1` (stereo not drawn), the inhibition was 1.66% (inactive).

`CCN(CC)c1ccc(/C=N/NC(=O)CNC(=O)c2cccs2)cc1`: the inhibition is 4.8% (active).

Take `Cc1c(C(=O)N2CCCc3ccccc32)oc2ccccc12`: the inhibition is 10.3% (active).

In the case of `Cc1c(C)n2c(SCC(=O)N3CCCC3)nnc2[nH]c1=O`, the inhibition is -0.57% (inactive).

On to `CC(=O)C(C)n1cnc2scc(-c3ccc(C)cc3)c2c1=O` (stereo not drawn), for which the inhibition was 0.23% (inactive).
